Assay results taken from PubChem BioAssay (NCI).
About 83,000 compounds went through this panel and 20% of them were active in at least one assay; those are over-represented in the sample as a whole.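 Cell lines were cultured in 96-well plates, exposed to a single compound concentration, and assessed for percent growth 48 hours later.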 Calls of active or inactive are those of the source. Rule for the calls: active = growth percent below 10; inactive = the rest.

System: KM12 colon
Test: NCI-60 one-dose screen, 48 h (100 = growth as untreated, 0 = no growth, -100 = all killed)
Conditions: 10 µM unless noted

Question: Which growth does the source give for `COc1ccc2[nH]cc(-c3nnc(N)nc3-c3cn(C)c4ncc(Br)cc34)c2c1` here?
Answer: Its growth is 75.5% (inactive).

Question: For `N/C(=N\c1nc2ccccc2s1)NC(=O)Nc1ccc(Cl)cc1Cl`, which growth is on record?
Answer: Its growth is -64.4% (active).

Question: With `O=C(COc1ccc(NC(=O)Nc2ccc(Cl)c(Cl)c2)cc1)N=Nc1c(O)[nH]c2ccc(Cl)cc12` as the compound, how does the growth read?
Answer: Its growth is -87.9% (active).

Question: How did the growth turn out when `CC(=O)Nc1ccc(-n2cnc3cc(-c4ccc(O)cc4)ccc32)cc1C(F)(F)F` was run?
Answer: The growth was 3.46% (active).

Question: With `COc1ccc2c(c1)C(=N/N=C(\C)c1ccc(OC)c(S(N)(=O)=O)c1)C(=O)N2` as the compound, how does the growth read?
Answer: The growth was 97.5% (inactive).

Question: For `Cc1ccc2c(c1)nc(-c1ccccc1)n2CC(=O)N=Nc1c(O)[nH]c2ccc(Br)cc12`, which growth is on record?
Answer: The growth was -46% (active).

Question: How did the growth turn out when `C=CC(=O)Nc1ccc(C)c(Oc2ccc(Cl)cc2)c1` was run?
Answer: The growth was 47.2% (inactive).

Question: With `COc1cc2oc(-c3cccc(C(=O)Nc4cccc([N+](=O)[O-])c4)c3)cc(=O)c2c(OC)c1OC` as the compound, how does the growth read?
Answer: The growth was 47.9% (inactive).

Question: `COc1ccc2oc3c4[nH]c5ccccc5c4c4c(c3c2c1)C(=O)N(C(=O)OC(C)(C)C)C4=O` was tested. Which growth did it give?
Answer: Its growth is -18.9% (active).

Question: How did the growth turn out when `CC(=O)OC[C@@]1(C)C2CC[C@]3(C)C(CC=C4C5CC(C)(C)CC[C@]5(C(=O)Nc5ccc(F)cc5)CC[C@]43C)[C@@]2(C)C[C@@H](OC(C)=O)[C@@H]1OC(C)=O` (stereo not given in full) was run?
Answer: The growth was 44.6% (inactive).

Question: How did the growth turn out when `CC1(C)CC[C@]2(C(=O)O)CC[C@]3(C)C(=CCC4[C@@]5(C)C[C@@H](O)[C@@H]6OC(c7ccccc7Br)OC[C@@]6(C)C5CC[C@]43C)C2C1` (stereo not given in full) was run?
Answer: The growth was 16.9% (inactive).

Question: `Nc1nc(C(F)(F)F)cs1` was tested. Which growth did it give?
Answer: The growth was 100% (inactive).

System: MDA-MB-468 breast
Test: as above
Conditions: 10 µM unless noted

Question: How did the growth turn out when `CC1(C)CC[C@]2(C(=O)O)CC[C@]3(C)C(=CCC4[C@@]5(C)C[C@@H](O)[C@@H]6OC(c7cccc(Br)c7)OC[C@@]6(C)C5CC[C@]43C)C2C1` (stereo not given in full) was run?
Answer: The growth was 23.6% (inactive).

Question: Which growth does the source give for `CCOC(=O)/C=C/c1cccc2c1C(=O)NC(C)(c1cc3cc(Br)ccc3oc1=O)N2` (stereo not given) here?
Answer: Its growth is 32.3% (inactive).

Question: How did the growth turn out when `COc1cc(OC)c2c3nc4cc(C)c(C)cc4nc3n(CCN(C)C)c2c1` was run?
Answer: Its growth is 65.6% (inactive).

Question: With `COc1ccc(N2N=C(c3ccc4c(c3)OCO4)CC2c2cccc(NC(=O)CCCNS(=O)(=O)c3ccc(F)cc3)c2)cc1` (stereo not given) as the compound, how does the growth read?
Answer: The growth was 35.5% (inactive).

Question: For `Cc1ccc(NC(=O)CN2CCN(c3ncnc4c3cnn4-c3ccccc3)CC2)cc1`, which growth is on record?
Answer: The growth was 87.1% (inactive).

Question: With `CN(C)CCn1c2ccccc2c2nc3cc4ccccc4cc3nc21` as the compound, how does the growth read?
Answer: Its growth is 23.7% (inactive).

Question: `Cc1ccc(C2CC(c3ccc(S(=O)(=O)NCCNc4nc(Nc5ccc(F)cc5)nc(N(C)C)n4)cc3)=Nc3c(N)nc(N)nc3N2)cc1` (stereo not given) was tested. Which growth did it give?
Answer: The growth was -12.8% (active).

Question: `O=c1onc(-c2cc3ccccc3nc2Cl)n1-c1cccc2ccccc12` was tested. Which growth did it give?
Answer: Its growth is -25.2% (active).

Question: `CCCS(=O)(=O)N1CCCC(C(=O)Nc2nc3ccc(NC(=O)c4ccc(F)c(OC)c4F)cc3s2)C1` (stereo not given) was tested. Which growth did it give?
Answer: The growth was 18.5% (inactive).

Question: `CN(C)c1nc(NCCNS(=O)(=O)c2ccc(C(=O)/C=C/c3ccc(F)cc3)cc2)nc(Nc2ccc(F)cc2)n1` was tested. Which growth did it give?
Answer: Its growth is -82.8% (active).

Question: For `O=C(CCN1C(=O)/C(=C/c2ccc(F)cc2)SC1=S)N1CCOCC1`, which growth is on record?
Answer: The growth was -11.2% (active).

Question: For `O=c1[nH]c2ccccc2cc1CSc1nccc(-c2ccc3ccccc3c2)n1`, which growth is on record?
Answer: Its growth is -17.2% (active).

Question: How did the growth turn out when `CC(=O)Nc1ccc(-n2cnc3ccc(-c4ccc(O)cc4)cc32)cc1` was run?
Answer: The growth was 22% (inactive).

Question: Which growth does the source give for `CC(C)Sc1nc(NCCc2c[nH]c3ccccc23)c(C#N)c(-c2ccc(F)cc2)n1` here?
Answer: Its growth is 2.22% (active).

Question: Which growth does the source give for `CC(=O)c1c(N)c(C#N)cn1-c1ccc(Cl)cc1Cl` here?
Answer: The growth was 97.1% (inactive).

Question: For `C#CCOc1ccc(/C=N/Nc2nc(-c3ccc(Cl)cc3)cs2)cc1OC`, which growth is on record?
Answer: Its growth is 42.1% (inactive).

Question: For `C/C(=N\N=C1/C(=O)Nc2ccc(Cl)cc21)c1ccc2c(c1)Nc1ccccc1S2`, which growth is on record?
Answer: The growth was 2.73% (active).

Question: For `CC12CC[C@@H]3[C@]4(C)COC(c5c(F)cccc5F)O[C@@H]4CC[C@@]3(C)[C@@H]1CC(C1=CCOC1=O)O2` (stereo not given in full), which growth is on record?
Answer: The growth was 52.1% (inactive).

Question: How did the growth turn out when `NC(=S)Nc1cccc(NC(N)=S)c1` was run?
Answer: Its growth is 86.5% (inactive).

Question: For `Cc1ccc([C@H]2C(C(=O)c3ccc(Cl)cc3)C3(N[C@@H]2c2ccccc2)C(=O)Nc2ccc(Br)cc23)cc1` (stereo not given in full), which growth is on record?
Answer: Its growth is 59.5% (inactive).

Question: For `CC(=O)OC[C@@]1(C)C2CC[C@]3(C)C(CC=C4C5CC(C)(C)CC[C@]5(C(=O)Nc5cccc(C)c5)CC[C@]43C)[C@@]2(C)C[C@@H](OC(C)=O)[C@@H]1OC(C)=O` (stereo not given in full), which growth is on record?
Answer: The growth was 1.92% (active).

Question: How did the growth turn out when `CCCSc1nc(NCCc2c[nH]c3ccccc23)c(C#N)c(-c2ccc(F)cc2)n1` was run?
Answer: The growth was 44.4% (inactive).

Question: `Clc1ccc(-c2ccc(OCCCN3CCN(c4ccncc4)CC3)cc2)cc1` was tested. Which growth did it give?
Answer: The growth was -9.68% (active).

Question: With `COc1ccc(C2(SCCNCc3cc(N(C)C)ccn3)c3ccccc3C=Cc3ccccc32)cc1` as the compound, how does the growth read?
Answer: Its growth is -46.9% (active).

Question: For `COc1ccc(C2=NN(C(C)=O)C(c3ccc(OCc4ccc(Cl)cc4)c(OC)c3)C2)cc1OC` (stereo not given), which growth is on record?
Answer: The growth was 31.1% (inactive).

Question: Which growth does the source give for `CCN(CC)c1ccc(/C=N/Nc2nc(-c3ccc(C)cc3)cs2)c(O)c1` here?
Answer: Its growth is 66.7% (inactive).

Question: Which growth does the source give for `COc1ccc2[nH]cc(-c3nnc(N)nc3-c3cn(C)c4ncc(Br)cc34)c2c1` here?
Answer: Its growth is 42.9% (inactive).

Question: `N/C(=N\c1nc2ccccc2s1)NC(=O)Nc1ccc(Cl)cc1Cl` was tested. Which growth did it give?
Answer: Its growth is -48.6% (active).

Question: How did the growth turn out when `O=C(COc1ccc(NC(=O)Nc2ccc(Cl)c(Cl)c2)cc1)N=Nc1c(O)[nH]c2ccc(Cl)cc12` was run?
Answer: The growth was -51% (active).

Question: `CC(=O)Nc1ccc(-n2cnc3cc(-c4ccc(O)cc4)ccc32)cc1C(F)(F)F` was tested. Which growth did it give?
Answer: Its growth is 8.18% (active).

Question: With `COc1ccc2c(c1)C(=N/N=C(\C)c1ccc(OC)c(S(N)(=O)=O)c1)C(=O)N2` as the compound, how does the growth read?
Answer: Its growth is 78.6% (inactive).

Question: For `Cc1ccc2c(c1)nc(-c1ccccc1)n2CC(=O)N=Nc1c(O)[nH]c2ccc(Br)cc12`, which growth is on record?
Answer: Its growth is -78.4% (active).

Question: Which growth does the source give for `C=CC(=O)Nc1ccc(C)c(Oc2ccc(Cl)cc2)c1` here?
Answer: The growth was 10.2% (inactive).

Question: For `COc1cc2oc(-c3cccc(C(=O)Nc4cccc([N+](=O)[O-])c4)c3)cc(=O)c2c(OC)c1OC`, which growth is on record?
Answer: Its growth is 33% (inactive).

Question: How did the growth turn out when `COc1ccc2oc3c4[nH]c5ccccc5c4c4c(c3c2c1)C(=O)N(C(=O)OC(C)(C)C)C4=O` was run?
Answer: The growth was -22.9% (active).

Question: Which growth does the source give for `CC(=O)OC[C@@]1(C)C2CC[C@]3(C)C(CC=C4C5CC(C)(C)CC[C@]5(C(=O)Nc5ccc(F)cc5)CC[C@]43C)[C@@]2(C)C[C@@H](OC(C)=O)[C@@H]1OC(C)=O` (stereo not given in full) here?
Answer: Its growth is 5.58% (active).

Question: With `CC1(C)CC[C@]2(C(=O)O)CC[C@]3(C)C(=CCC4[C@@]5(C)C[C@@H](O)[C@@H]6OC(c7ccccc7Br)OC[C@@]6(C)C5CC[C@]43C)C2C1` (stereo not given in full) as the compound, how does the growth read?
Answer: The growth was 18.4% (inactive).

Question: For `Nc1nc(C(F)(F)F)cs1`, which growth is on record?
Answer: Its growth is 101% (inactive).
